# Source: the supplement of paper PMC11732987, “Enantioselective OTUD7B fragment discovery through chemoproteomics screening and high-throughput optimisation” (Communications Chemistry, 2025)
# Unmarked numbers belong to inactive results.
# Experiments:
# Assay in all cases: log2 ratio of Biotin-Ahx-Ub-VS probe labelling (fragment/DMSO); higher = less target engagement (more negative = stronger competition), active = hit call of the paper (q ≤ 0.05, log2 ratio ≤ -1)
# Settings in all cases: compound concentration: 200 uM; treatment time: 3 h
# [1] = biological target: T1, OTUD6B (UniProt Q8N6M0)
# T1 sequence (whole entry): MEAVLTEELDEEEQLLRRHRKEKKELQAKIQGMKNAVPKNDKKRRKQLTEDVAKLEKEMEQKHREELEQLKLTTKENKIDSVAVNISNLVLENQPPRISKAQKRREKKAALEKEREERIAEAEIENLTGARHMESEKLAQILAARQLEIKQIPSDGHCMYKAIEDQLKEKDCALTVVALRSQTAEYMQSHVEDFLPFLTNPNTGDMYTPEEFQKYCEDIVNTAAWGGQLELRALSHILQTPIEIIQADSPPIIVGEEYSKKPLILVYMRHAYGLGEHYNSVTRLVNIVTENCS
# Outline: (§1)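 Average log2 ratios of fragment over vehicle were obtained by unpaired t-test from global-median-normalised Spectronaut label-free quantities. Proteins with ≥2 unique peptides were included. HEK293T lysate (495 µg per sample) was treated in triplicate with fragment at 200 µM or vehicle for 3 h, then with Biotin-Ahx-Ub-VS at 0.5 µM final for 1 h, and labelled DUBs were NeutrAvidin-enriched and run by diaPASEF LC-MS/MS.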
# [2] = biological target: T2, OTUD7B (UniProt Q6GQQ9)
# T2 sequence (whole entry): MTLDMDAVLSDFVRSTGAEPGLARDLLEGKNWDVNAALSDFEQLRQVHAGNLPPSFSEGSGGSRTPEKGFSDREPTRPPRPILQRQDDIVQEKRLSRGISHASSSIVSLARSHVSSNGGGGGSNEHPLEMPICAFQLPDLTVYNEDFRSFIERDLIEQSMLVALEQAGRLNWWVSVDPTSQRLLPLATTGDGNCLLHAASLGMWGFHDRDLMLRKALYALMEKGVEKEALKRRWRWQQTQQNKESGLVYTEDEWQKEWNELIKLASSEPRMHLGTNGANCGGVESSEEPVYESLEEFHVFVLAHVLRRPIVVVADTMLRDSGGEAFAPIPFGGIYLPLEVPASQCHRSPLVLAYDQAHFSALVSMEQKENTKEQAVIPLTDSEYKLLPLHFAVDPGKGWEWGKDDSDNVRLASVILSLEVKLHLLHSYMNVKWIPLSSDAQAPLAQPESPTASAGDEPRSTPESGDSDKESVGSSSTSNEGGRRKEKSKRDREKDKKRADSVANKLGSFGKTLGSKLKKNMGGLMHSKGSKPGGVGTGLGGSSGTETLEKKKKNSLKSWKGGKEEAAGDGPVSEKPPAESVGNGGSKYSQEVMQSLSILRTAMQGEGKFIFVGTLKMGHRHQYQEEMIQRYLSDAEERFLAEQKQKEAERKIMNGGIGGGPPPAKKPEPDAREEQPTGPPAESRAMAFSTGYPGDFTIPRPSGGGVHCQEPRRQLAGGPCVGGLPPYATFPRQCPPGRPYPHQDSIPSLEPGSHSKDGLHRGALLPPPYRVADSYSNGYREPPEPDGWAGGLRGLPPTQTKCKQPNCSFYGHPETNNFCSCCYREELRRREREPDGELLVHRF
# Outline: as §1
# [3] = biological target: PRPF8 (UniProt Q6P2Q9)
# Outline: as §1
# [4] = biological target: T3, PSMD7 (UniProt P51665)
# T3 sequence (whole entry): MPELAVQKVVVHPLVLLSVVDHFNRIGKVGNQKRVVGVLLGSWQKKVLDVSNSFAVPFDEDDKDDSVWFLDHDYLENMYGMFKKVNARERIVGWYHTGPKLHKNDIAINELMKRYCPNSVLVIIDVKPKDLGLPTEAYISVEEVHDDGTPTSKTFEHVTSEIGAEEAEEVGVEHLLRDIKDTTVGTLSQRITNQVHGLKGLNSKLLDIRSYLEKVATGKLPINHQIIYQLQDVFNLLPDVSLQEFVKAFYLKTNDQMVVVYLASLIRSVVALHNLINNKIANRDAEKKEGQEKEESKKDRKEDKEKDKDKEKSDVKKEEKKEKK
# Outline: as §1
# [5] = biological target: UCHL1 (UniProt P09936)
# Outline: as §1
# [6] = biological target: T4, UCHL3 (UniProt P15374)
# T4 sequence (whole entry): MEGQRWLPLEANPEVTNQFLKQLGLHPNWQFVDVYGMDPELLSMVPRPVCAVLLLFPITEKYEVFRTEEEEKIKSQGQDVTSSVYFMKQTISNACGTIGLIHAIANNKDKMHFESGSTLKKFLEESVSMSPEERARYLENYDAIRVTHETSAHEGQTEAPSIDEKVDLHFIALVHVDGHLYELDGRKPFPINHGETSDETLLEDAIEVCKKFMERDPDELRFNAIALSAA
# Outline: as §1
# [7] = biological target: T5, UCHL5 (UniProt Q9Y5K5)
# T5 sequence (whole entry): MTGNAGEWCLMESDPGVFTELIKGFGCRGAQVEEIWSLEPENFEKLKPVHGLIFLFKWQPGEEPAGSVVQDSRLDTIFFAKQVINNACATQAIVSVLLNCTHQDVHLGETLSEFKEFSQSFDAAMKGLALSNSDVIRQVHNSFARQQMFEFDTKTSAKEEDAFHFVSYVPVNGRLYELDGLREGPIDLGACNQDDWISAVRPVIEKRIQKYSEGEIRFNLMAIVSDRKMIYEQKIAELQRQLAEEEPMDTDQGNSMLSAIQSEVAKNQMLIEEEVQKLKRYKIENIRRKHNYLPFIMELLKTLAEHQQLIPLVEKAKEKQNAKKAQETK
# Outline: as §1
# [8] = biological target: USP10 (UniProt Q14694)
# Outline: as §1
# [9] = biological target: T6, USP15 (UniProt Q9Y4E8)
# T6 sequence (whole entry): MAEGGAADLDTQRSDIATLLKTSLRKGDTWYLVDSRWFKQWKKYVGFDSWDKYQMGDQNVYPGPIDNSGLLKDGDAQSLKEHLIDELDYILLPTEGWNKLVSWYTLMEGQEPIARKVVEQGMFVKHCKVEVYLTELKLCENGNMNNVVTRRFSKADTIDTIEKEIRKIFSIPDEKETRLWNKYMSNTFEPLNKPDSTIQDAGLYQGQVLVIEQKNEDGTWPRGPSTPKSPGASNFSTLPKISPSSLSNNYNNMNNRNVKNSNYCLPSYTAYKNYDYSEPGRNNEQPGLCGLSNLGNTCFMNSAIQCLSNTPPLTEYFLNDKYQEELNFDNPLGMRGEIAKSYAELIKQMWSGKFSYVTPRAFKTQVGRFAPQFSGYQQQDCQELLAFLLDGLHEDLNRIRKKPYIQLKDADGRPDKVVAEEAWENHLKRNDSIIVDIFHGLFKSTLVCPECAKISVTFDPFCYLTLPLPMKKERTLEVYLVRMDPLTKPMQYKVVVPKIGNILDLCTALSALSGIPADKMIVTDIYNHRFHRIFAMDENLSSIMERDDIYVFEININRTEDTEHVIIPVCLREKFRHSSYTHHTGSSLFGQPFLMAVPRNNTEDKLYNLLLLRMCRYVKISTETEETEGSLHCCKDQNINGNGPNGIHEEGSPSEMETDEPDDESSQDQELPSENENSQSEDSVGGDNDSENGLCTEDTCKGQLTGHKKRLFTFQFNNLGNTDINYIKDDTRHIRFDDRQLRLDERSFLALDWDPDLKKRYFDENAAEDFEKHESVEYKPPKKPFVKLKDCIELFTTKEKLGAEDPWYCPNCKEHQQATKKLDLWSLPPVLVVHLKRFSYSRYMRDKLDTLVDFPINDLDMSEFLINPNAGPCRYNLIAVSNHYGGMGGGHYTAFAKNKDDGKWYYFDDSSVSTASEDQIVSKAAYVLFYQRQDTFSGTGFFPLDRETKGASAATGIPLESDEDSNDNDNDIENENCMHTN
# Outline: as §1
# [10] = biological target: USP16 (UniProt Q9Y5T5)
# Outline: as §1
# Chain of USP10 (Q14694 whole entry): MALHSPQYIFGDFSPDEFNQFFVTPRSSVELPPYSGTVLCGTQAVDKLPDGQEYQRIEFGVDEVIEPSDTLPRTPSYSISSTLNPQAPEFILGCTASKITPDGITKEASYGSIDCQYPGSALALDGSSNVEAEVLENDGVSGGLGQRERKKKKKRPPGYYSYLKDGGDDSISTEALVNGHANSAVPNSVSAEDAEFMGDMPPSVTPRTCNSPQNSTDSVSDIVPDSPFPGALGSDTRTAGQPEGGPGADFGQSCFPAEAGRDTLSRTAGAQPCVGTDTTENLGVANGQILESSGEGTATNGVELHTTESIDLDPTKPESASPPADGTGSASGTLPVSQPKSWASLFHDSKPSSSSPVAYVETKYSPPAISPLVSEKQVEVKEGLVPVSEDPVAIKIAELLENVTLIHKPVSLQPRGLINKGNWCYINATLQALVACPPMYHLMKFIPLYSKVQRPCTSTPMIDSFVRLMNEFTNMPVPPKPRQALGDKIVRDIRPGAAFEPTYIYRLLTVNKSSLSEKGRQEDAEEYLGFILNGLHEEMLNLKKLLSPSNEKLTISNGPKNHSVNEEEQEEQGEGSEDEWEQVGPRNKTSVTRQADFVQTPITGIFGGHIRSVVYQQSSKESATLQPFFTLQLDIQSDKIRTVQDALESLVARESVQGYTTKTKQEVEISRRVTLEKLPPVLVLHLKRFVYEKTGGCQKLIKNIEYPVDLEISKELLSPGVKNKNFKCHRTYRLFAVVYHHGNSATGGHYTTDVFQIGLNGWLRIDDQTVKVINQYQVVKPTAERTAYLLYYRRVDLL
# Chain of USP16 (Q9Y5T5 whole entry, looked up): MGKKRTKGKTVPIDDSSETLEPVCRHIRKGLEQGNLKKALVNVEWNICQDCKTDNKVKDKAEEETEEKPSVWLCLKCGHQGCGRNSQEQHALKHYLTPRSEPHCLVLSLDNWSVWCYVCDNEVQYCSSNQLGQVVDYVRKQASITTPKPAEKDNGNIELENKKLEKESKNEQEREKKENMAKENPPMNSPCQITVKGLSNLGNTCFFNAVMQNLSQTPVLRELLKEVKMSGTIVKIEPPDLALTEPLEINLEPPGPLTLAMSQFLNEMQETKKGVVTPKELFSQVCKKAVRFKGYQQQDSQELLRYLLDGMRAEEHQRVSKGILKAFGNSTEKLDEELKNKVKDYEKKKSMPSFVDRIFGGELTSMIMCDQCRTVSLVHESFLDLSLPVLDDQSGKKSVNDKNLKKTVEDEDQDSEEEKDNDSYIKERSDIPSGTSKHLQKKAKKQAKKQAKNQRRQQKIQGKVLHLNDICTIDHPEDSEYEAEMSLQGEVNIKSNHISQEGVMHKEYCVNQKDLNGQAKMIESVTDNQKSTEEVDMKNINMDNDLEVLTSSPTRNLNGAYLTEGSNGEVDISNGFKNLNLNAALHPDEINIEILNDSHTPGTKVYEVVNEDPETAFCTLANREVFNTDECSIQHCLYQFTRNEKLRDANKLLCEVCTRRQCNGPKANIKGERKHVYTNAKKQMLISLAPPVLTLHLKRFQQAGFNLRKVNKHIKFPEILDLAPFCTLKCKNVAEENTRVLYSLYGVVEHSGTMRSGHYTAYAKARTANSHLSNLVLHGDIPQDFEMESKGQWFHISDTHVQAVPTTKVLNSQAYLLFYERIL
# Chain of UCHL1 (P09936 whole entry, looked up): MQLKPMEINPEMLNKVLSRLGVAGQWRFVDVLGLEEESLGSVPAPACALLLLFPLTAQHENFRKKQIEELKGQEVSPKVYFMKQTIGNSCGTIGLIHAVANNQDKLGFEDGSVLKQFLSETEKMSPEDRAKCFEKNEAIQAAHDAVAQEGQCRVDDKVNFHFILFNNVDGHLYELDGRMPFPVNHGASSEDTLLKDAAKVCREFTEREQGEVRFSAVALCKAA
SMILES,log2 ratio of Biotin-Ahx-Ub-VS probe labelling [1],log2 ratio of Biotin-Ahx-Ub-VS probe labelling [2],log2 ratio of Biotin-Ahx-Ub-VS probe labelling [3],log2 ratio of Biotin-Ahx-Ub-VS probe labelling [4],log2 ratio of Biotin-Ahx-Ub-VS probe labelling [5],log2 ratio of Biotin-Ahx-Ub-VS probe labelling [6],log2 ratio of Biotin-Ahx-Ub-VS probe labelling [7],log2 ratio of Biotin-Ahx-Ub-VS probe labelling [8],log2 ratio of Biotin-Ahx-Ub-VS probe labelling [9],log2 ratio of Biotin-Ahx-Ub-VS probe labelling [10]
Cc1ccccc1OCC(=O)N1CCN(C(=O)CCl)CC1,-0.157,-0.203,0.281,0.113,-1.52 (active),0.461,-0.137,-0.173,-0.416,-0.973
Cc1nc(CN2CCCN(C(=O)CCl)CC2)no1.Cl,0.121,0.0504,0.0827,0.166,-0.971,0.331,-0.00418,0.0299,-0.0311,-0.188
Cl.O=C(CCl)NC1(c2ncccn2)CCC1,0.0771,-0.227,-0.0462,-0.289,-1.41 (active),0.32,-0.0083,0.0419,0.0327,0.0942
Cl.Cn1c(CNC(=O)CCl)nc2cccnc21,-0.213,-0.356,-0.144,-0.0899,-1.17 (active),0.177,-0.302,-0.0558,-0.177,-0.246
Cc1ccccc1C1(CNC(=O)CCl)CCOCC1,-0.054,-0.293,-0.0655,-0.0606,-1.45 (active),0.231,-0.272,-0.0236,-0.102,0.242
Cc1ccc2nnc(CNC(=O)CCl)n2c1,0.146,-0.395,0.153,0.238,-1 (active),0.34,-0.0479,-0.0942,-0.0934,-0.0611
O=C(CCl)Nc1ccc(N2CCCC2=O)cc1,0.116,-0.359,0.162,-0.145,-1.1 (active),0.206,-0.098,-0.0139,0.104,0.0122
O=C(CCl)N1CCC(=C(F)CO)C1,0.0579,0.0673,0.202,0.0975,-1.56 (active),-0.0974,0.0121,-0.107,-0.156,-0.506
Cc1ccc(CN(CCO)C(=O)CCl)cc1,-0.389,-1.14 (active),0.0652,-0.47,-1.56 (active),0.0861,-0.52,-0.0725,-0.384,0.361
O=C(CCl)N1CCCC1c1ccsc1 (stereo not given),-0.452,-0.521,0.0505,-0.39,-1.81 (active),-0.121,-0.228,-0.161,-0.548,-0.254
O=C(CCl)NCc1ccc(Cl)cc1,-0.0688,-0.726,0.0877,0.0253,-1.24 (active),0.379,-0.00645,-0.179,0.049,-0.354
Cc1cc(C(=O)NC2CCN(C(=O)CCl)CC2)no1,-0.173,-0.263,-0.0374,-0.0768,-1.58 (active),0.336,-0.135,-0.197,-0.252,0.021
CCc1c[nH]c(CNC(=O)CCl)n1.Cl,-0.246,-0.369,0.073,-0.469,-1.33 (active),0.0893,-0.335,-0.218,-0.538,-0.0099
O=C(CCl)NCCc1ccc2c(c1)OCCO2,-0.218,-0.434,0.0207,-0.153,-1.2 (active),-0.0656,-0.156,-0.3,-0.184,0.248
